According to PubChem BioAssay (NCATS):
Records with an inconclusive call do not appear. Activity calls are given as the source filed them. Unless noted, calls follow the shape of the dose curve; as a rule, active = well fitted curve in the direction sought with a large enough effect; inconclusive = small, poorly fitted or top-dose-only effect, or another doubt; inactive = no such curve, though single readings can be large; an effect the other way counts as inactive or inconclusive.

How the values were obtained:
[1] = molecular target: Thioredoxin reductase 1, cytoplasmic (Rattus norvegicus) (UniProt O89049); assay: qHTS Assay for Substrates of Mammalian Selenoprotein Thioredoxin Reductase 1 (TrxR1) (AID 488772);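 also: NADPH fluorescence in the first read after selenite addition and not the 8 min delta; series mostly up to about 57 µM; 0% is about no effect; a drop in NADPH fluorescence below the no-compound background marks a TrxR1 substrate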
Summary of the method: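 Quantitative HTS in Tris-HCl buffer at pH 7.5 with EDTA and Tween-20, using rat TrxR1, 400 uM NADPH and 400 uM selenite (final). A fall in initial NADPH fluorescence relative to background marked substrate behaviour.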

[2] = molecular target: Thioredoxin reductase 1, cytoplasmic (Rattus norvegicus) (UniProt O89049); assay: qHTS Assay for Inhibitors of Mammalian Selenoprotein Thioredoxin Reductase 1 (TrxR1) (AID 488773); settings: Potency: inhibition;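 also: drop in NADPH fluorescence over an 8 min run after selenite addition; series mostly up to about 57 µM; % is scaled to controls: 0 for no effect and ±100 for the full control effect; nearly all actives have a fitted effect of over 40% in size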
Summary of the method: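 Steps: enzyme (90 nM) plus NADPH (400 uM final), 5 min at ~22 deg C; compound added, 15 min; selenite (400 uM final) added; fluorescence followed for 8 min. Concentration-response curves derived from the normalized delta values.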

[3] = molecular target: Flap endonuclease 1 (Homo sapiens) (UniProt P39748); assay: qHTS Validation Assay for the Inhibitors of Human Flap endonuclease 1 (FEN1) (AID 488816); also: % is scaled to controls: 0 for no effect and ±100 for the full control effect
Summary of the method: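 Human FEN1 (10 nM) preincubated 15 min at room temperature with compounds, then flap DNA substrate added at 50 nM final. Fluorescence read at 0 and 15 min; concentration-response fitted with four-parameter Hill equation.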

[4] = molecular target: M-phase phosphoprotein 8 (Homo sapiens) (UniProt Q99549); assay: qHTS Validation Assay for Inhibitors for MPP8 Chromodomain Interactions with Methylated Histone Tails (AID 488949);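 also: AlphaScreen signal from MPP8 chromodomain bound to biotinylated H3K9me3 peptide; top concentration of the series differs between compounds; % is scaled to controls: 0 for no effect and ±100 for the full control effect; nearly all actives have a fitted effect of over 55% in size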
Summary of the method: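 Disruption of the preformed MPP8–trimethyl-H3K9 peptide complex (both 50 nM, 30 min, RT) is measured after 30 min compound exposure, using AlphaScreen proximity beads; aurintricarboxylic acid titration serves as plate control.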

[5] = molecular target: Chromobox protein homolog 1 (Homo sapiens) (UniProt P83916); assay: qHTS Validation Assay for Inhibitors of HP1-beta Chromodomain Interactions with Methylated Histone Tails (AID 488953); also: nearly all actives have a fitted effect of over 50% in size; also: potency is read from the fitted curve at half-maximal effect
Summary of the method: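 Measured as loss of AlphaScreen luminescence from streptavidin donor and nickel acceptor beads (10 ug/mL final) bridging HP1-beta and biotin-H3(1-18)K9me3, each 50 nM. Compounds met the preassembled complex for 30 min at RT.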

[6] = molecular target: Transient receptor potential cation channel subfamily V member 1 (Homo sapiens) (UniProt Q8NER1); assay: HTS Assay for Compounds that Act as Enhancers of the Vanilloid Receptor 1 (AID 488979); also: 0% is about no effect
Summary of the method: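 TRPV1 cells loaded with Fluo-8 calcium dye; compound added and Ca2+ signal (ex 480/em 520 nm) followed 3 min, then capsaicin at EC20 added and read 2 more min to detect enhancement.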

[7] = molecular target: D(1A) dopamine receptor (Homo sapiens) (UniProt P21728); assay: HTS Assay for Allosteric Agonists of the Human D1 Dopamine Receptor: Primary Screen for Potentiators (AID 488982); also: potency is read from the fitted curve at half-maximal effect
Summary of the method: (§1)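 Tetracycline-induced HEK293 Trex D1 cells with forced coupling to calcium, loaded with no-wash calcium dye; kinetic fluorescence read 180 s after compound addition for agonism, then a further 180 s after an EC20 dopamine challenge for potentiation.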

[8] = molecular target: ATP-dependent 6-phosphofructokinase (Trypanosoma brucei brucei) (UniProt O15648); assay: qHTS Assay to Find Inhibitors of T. brucei phosphofructokinase: hit validation (AID 492961); also: series mostly up to about 51 µM; % is scaled to controls: 0 for no effect and ±100 for the full control effect
Summary of the method: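 Luminescence from ADP-Glo reports ADP generated as T. brucei PFK (1.25 nM) phosphorylates 0.5 mM fructose-6-phosphate using 0.1 mM ATP. Reactions ran 45 min at room temperature, pH 8.0.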

[9] = Validation screen for small molecules that induce genotoxicity in human embryonic kidney (HEK293T) cells expressing luciferase-tagged ELG1 (AID 493106); also: 0% is about no effect
Summary of the method: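 Reporter-gene quantitative HTS in HEK293T cells carrying luciferase-tagged ELG1, whose level climbs under genotoxic stress. Compound exposure lasts 16 hr at 37 °C before luciferase detection.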

[10] = molecular target: ATPase family AAA domain-containing protein 5 (Homo sapiens) (UniProt Q96QE3); assay: Validation screen for small molecules that inhibit ELG1-dependent DNA repair in human embryonic kidney (HEK293T) cells expressing luciferase-tagged ELG1 (AID 493107);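 also: cells co-treated with the DNA-damaging agent 5-fluorouridine alongside compound; series mostly up to about 46 µM; % is scaled to controls: 0 for no effect and ±100 for the full control effect; inhibitors lower the ELG1-luciferase luminescence signal; nearly all actives have a fitted effect of over 70% in size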
Summary of the method: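 Quantitative HTS in HEK293T cells carrying luciferase-tagged ELG1, stimulated with 5-fluorouridine alongside compound for 16 hr. Loss of luciferase signal marks inhibition of ELG1 response.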

[11] = molecular target: Thyrotropin-releasing hormone receptor (Homo sapiens) (UniProt P34981); assay: qHTS for Small Molecule Agonists and Allosteric Enhancers of Human TRH Receptor: Validation Screen for Agonists (AID 493127;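 active = calcium activation more than 3 SD above the typical response in the agonist read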;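 also: intracellular calcium rise by fluo-8 fluorescence before TRH EC20 addition; 0% is about no effect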); settings: TRH receptor agonist cell assay; at 2 µM; stronger effect = higher value
Summary of the method: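 Gq-coupled calcium mobilization in TRHR cells after compound addition, monitored kinetically with fluo-8 dye on an FDSS reader.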

[12] = Nrf2 qHTS screen for inhibitors: Validation (AID 493153; active = well fitted inhibition curve with a large enough effect in the main read-out, with a control signal flat, not every such curve was filed as active); settings: Potency: luciferase luminescence; viability change: measured here: cytotoxicity max response
Summary of the method: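 Dose-response validation uses reporter A549 cells with firefly luciferase under an antioxidant response element. Compounds stay on cells 18-24 h at 37°C, and luminescence indicates Nrf2-driven transcription.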

[13] = qHTS for Inhibitors of Cell Surface uPA Generation: Validation Assay (AID 493164);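 also: RAW 264.7 macrophage cells exposed to compound for 18 h; 0% is about no effect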
Summary of the method: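 RAW 264.7, 4000 cells/well, o/n plating; cpd 7-pt 1:5 dilution 2.45 nM–38.3 uM final; 18 h, 37 C/5% CO2; ATP-Lite, 5 s luminescence exposure.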

[14] = molecular target: Galactokinase (Homo sapiens) (UniProt P51570); assay: qHTS Validation Assay for Inhibitors of Human Galactokinase (GALK) (AID 493189); also: 0% is about no effect
Summary of the method: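 Compounds were pin-transferred into ATP buffer, then GALK-galactose mix was added (final 5 nM enzyme, 100 uM galactose, 35 uM ATP). After 1 h at room temperature, remaining ATP was measured luminescently.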

[15] = Validation screen for small molecules that induce DNA re-replication in SW480 colon adenocarcinoma cells (AID 504364); also: 0% is about no effect
Summary of the method: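 Cells are treated 48 hr with test compound, stained 40 min with Hoechst at 37 C, and scanned for nuclear fluorescence; compounds inducing re-replication increase nuclei with elevated intensity.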

[16] = molecular target: Peptidyl-prolyl cis-trans isomerase NIMA-interacting 1 (Homo sapiens) (UniProt Q13526); assay: qHTS Validation Assay to Find Inhibitors of Pin1 (AID 504536; active = well fitted inhibition curve with a large enough effect in the polarisation, with a control signal flat, not every such curve was filed as active; the % refers to the polarisation;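 also: 0% = full Pin1 enzyme wells and -100% = no-enzyme wells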)
Summary of the method: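 Fluorescence polarization competition: compounds (titration) displace HiFluor-488-labeled Pin1-1b peptide from Pin1 (0.3 uM final) in pH 7.5 HEPES buffer with DTT, 10 min at room temperature; %Activity normalized to no-enzyme wells, curves fitted.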

[17] = molecular target: Thyrotropin receptor (Homo sapiens) (UniProt P16473); assay: qHTS Assay for Antagonists of the Thyroid Stimulating Hormone Receptor (AID 488980); also: series mostly up to about 58 µM; 0% is about no effect
Summary of the method: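 Cells expressing human TSHR (HEK293) are dispensed in HBSS/HEPES containing 70 uM RO 20-1724, compound is added, then TSH at EC80 (4 nM final). Antibody in lysis buffer follows, 30 minutes at room temperature before HTRF detection.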

[18] = molecular target: D(1A) dopamine receptor (Homo sapiens) (UniProt P21728); assay: HTS Assay for Allosteric Agonists of the Human D1 Dopamine Receptor: Primary Screen for Agonists (AID 488981); also: 0% is about no effect
Summary of the method: as §1

[19] = molecular target: D(1A) dopamine receptor (Homo sapiens) (UniProt P21728); assay: HTS Assay for Allosteric Agonists of the Human D1 Dopamine Receptor: Primary Screen for Antagonists (AID 488983);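 also: calcium flux response to an EC80 dopamine challenge measured with no-wash dye; % is scaled to controls: 0 for no effect and ±100 for the full control effect; nearly all actives have a fitted effect of over 65% in size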
Summary of the method: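 Screening of inducible HEK293 T-REx D1 cells: compound first, EC80 dopamine 180 s later, each phase read kinetically for calcium over 180 s.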

[20] = molecular target: Methanococcus maripaludis chaperonin (MmCpn) (UniProt Q6LX38); assay: High-Throughput Screening for Modulators of Cytosolic Chaperonin Activity: MmCpn Primary Screen (AID 488978);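 also: 50 nM MmCpn enzyme hydrolysing 30 µM ATP at 37 °C; 0% is about no effect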
Summary of the method: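 Measures ATPase turnover of the M. maripaludis chaperonin (50 nM final) against 30 uM ATP over 10 min at 37C, with compound added 5 min beforehand at room temperature. ADP is quantified by HTRF immunodetection.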

Thyrotropin-releasing hormone receptor (Homo sapiens), sequence (P34981 whole entry, looked up): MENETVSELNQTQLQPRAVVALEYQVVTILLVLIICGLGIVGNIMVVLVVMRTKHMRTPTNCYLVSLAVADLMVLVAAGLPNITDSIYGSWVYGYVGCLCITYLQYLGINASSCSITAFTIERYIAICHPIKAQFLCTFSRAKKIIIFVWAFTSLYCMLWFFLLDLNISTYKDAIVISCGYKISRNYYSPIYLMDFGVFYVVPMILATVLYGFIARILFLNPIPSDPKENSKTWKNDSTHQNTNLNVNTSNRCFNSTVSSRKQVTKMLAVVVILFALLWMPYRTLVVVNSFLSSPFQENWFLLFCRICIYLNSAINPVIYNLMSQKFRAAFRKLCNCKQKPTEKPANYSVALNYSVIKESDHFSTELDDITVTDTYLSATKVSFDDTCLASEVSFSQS
Peptidyl-prolyl cis-trans isomerase NIMA-interacting 1 (Homo sapiens), sequence (Q13526 whole entry, looked up): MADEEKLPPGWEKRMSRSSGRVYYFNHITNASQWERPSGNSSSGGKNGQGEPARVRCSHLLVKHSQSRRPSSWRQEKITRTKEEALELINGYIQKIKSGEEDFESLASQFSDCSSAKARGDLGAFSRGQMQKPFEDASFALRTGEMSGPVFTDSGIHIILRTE
Thioredoxin reductase 1, cytoplasmic (Rattus norvegicus), sequence (O89049 whole entry, looked up): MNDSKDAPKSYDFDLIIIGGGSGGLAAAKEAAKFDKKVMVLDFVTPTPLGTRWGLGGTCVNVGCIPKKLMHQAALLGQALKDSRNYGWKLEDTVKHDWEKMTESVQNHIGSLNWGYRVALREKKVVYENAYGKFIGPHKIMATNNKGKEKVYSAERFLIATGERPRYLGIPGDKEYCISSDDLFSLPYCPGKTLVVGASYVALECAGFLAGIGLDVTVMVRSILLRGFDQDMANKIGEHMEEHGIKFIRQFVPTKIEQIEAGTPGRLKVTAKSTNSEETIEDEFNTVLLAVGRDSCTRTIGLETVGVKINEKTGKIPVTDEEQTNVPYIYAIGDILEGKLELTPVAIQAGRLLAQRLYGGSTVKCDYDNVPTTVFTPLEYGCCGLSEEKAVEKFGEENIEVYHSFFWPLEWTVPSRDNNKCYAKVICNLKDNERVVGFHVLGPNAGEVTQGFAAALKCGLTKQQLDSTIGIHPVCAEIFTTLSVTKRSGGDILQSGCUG
Thyrotropin receptor (Homo sapiens), sequence (P16473 whole entry, looked up): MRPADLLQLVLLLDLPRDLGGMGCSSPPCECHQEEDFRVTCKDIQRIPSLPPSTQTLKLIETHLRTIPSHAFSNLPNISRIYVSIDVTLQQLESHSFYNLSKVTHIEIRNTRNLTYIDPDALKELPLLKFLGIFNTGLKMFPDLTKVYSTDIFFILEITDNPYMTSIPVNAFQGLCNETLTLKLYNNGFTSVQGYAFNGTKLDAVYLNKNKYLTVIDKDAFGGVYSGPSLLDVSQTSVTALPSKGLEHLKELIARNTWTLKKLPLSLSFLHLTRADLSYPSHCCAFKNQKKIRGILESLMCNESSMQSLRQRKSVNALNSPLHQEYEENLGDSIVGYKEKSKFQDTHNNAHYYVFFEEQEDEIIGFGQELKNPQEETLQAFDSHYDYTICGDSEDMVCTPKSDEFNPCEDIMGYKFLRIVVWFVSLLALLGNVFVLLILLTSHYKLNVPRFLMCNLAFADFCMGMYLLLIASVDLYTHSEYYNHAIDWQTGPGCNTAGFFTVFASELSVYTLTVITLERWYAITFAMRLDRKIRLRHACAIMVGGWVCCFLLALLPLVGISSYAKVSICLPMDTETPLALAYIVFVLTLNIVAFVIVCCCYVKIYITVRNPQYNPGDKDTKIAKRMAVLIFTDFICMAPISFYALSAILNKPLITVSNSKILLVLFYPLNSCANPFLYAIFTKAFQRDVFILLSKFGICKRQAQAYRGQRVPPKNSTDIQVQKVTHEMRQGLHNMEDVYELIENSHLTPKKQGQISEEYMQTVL
Flap endonuclease 1 (Homo sapiens), sequence (P39748 whole entry, looked up): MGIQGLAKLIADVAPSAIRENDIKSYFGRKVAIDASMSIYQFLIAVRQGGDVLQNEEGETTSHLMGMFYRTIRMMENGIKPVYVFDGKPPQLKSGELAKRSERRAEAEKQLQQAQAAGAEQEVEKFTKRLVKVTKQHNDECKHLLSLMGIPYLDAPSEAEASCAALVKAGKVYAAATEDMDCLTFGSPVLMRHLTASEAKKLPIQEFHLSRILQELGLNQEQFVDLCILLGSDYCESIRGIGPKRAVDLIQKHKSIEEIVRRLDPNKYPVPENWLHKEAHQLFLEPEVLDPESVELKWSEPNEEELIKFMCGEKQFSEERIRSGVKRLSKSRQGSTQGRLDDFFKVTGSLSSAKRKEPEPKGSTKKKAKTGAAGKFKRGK
ATPase family AAA domain-containing protein 5 (Homo sapiens), sequence (Q96QE3 whole entry, looked up, the tested form may be a part): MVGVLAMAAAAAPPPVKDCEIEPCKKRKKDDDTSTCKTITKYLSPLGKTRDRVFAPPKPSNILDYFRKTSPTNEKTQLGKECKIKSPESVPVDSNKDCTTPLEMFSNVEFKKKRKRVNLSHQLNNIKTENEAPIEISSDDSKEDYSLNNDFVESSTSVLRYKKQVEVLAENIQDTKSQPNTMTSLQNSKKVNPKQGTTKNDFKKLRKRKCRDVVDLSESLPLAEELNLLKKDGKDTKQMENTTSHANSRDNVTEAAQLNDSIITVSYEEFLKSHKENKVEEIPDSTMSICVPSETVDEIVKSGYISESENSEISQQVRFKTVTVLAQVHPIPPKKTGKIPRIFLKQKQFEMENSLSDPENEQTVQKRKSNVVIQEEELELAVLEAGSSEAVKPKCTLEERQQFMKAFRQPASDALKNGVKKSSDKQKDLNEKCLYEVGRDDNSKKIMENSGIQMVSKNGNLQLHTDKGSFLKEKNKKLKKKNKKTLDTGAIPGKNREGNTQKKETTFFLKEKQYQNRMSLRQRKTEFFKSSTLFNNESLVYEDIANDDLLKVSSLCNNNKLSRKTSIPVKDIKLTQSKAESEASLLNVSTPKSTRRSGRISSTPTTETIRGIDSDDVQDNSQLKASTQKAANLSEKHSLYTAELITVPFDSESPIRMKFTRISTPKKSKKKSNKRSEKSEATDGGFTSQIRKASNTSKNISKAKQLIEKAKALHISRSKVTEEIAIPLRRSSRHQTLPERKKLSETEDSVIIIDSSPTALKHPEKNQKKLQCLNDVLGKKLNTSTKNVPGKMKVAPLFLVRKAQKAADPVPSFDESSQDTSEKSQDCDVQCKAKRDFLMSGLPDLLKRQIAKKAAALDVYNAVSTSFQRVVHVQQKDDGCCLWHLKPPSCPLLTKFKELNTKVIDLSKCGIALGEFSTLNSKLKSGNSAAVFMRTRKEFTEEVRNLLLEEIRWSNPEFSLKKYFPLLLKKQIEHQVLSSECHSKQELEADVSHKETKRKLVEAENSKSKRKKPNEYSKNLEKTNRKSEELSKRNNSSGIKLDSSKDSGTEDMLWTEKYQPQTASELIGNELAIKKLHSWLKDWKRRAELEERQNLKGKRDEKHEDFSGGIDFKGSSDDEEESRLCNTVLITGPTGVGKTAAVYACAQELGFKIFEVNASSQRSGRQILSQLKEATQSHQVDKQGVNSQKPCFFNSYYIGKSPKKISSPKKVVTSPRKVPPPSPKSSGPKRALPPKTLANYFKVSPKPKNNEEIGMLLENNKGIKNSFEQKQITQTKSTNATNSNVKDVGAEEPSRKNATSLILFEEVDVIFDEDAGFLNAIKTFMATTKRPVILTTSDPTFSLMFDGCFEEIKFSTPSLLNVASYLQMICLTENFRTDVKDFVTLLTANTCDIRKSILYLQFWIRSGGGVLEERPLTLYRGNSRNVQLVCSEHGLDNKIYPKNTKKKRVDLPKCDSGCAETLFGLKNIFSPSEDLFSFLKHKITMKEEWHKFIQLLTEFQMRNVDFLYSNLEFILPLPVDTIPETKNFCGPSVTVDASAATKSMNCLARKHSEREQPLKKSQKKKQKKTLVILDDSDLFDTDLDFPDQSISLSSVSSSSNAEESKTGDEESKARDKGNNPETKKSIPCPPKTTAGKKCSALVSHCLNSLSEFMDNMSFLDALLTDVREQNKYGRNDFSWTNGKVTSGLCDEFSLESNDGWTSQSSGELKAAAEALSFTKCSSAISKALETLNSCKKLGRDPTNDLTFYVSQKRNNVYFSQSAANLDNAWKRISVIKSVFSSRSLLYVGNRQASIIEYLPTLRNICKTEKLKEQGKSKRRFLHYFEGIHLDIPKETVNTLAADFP
ATP-dependent 6-phosphofructokinase (Trypanosoma brucei brucei), sequence (O15648 whole entry, looked up): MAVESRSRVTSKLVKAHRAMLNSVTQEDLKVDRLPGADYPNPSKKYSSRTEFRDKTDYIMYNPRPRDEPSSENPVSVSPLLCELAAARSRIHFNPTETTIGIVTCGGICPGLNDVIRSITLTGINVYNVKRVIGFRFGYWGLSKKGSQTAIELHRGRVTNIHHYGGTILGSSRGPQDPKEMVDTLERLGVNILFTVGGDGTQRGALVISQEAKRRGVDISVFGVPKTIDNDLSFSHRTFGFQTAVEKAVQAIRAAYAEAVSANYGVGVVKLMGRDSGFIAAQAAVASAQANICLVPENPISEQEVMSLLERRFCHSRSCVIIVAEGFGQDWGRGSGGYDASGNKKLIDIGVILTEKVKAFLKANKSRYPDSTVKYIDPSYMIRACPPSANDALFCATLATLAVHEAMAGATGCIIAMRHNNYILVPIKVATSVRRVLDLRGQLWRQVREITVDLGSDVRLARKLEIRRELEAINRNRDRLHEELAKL
D(1A) dopamine receptor (Homo sapiens), sequence (P21728 whole entry, looked up): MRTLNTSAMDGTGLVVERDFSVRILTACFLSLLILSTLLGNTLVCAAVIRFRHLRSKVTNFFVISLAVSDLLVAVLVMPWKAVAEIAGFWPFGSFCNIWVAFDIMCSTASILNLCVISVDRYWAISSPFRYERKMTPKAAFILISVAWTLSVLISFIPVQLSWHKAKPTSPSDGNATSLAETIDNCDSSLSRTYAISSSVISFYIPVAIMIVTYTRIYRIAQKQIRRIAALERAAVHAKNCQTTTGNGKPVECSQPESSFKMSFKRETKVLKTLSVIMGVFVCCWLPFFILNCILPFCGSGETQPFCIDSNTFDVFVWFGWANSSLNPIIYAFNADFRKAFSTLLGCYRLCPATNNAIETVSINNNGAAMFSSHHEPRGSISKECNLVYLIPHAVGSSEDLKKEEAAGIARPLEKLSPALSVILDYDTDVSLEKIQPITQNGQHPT

OC(CN1CCC(Cc2ccc(F)cc2)CC1)c1ccc(Cl)cc1 (stereo not given)
inactive: outcome [1] | Potency [2] | Potency [3] | Potency [4] | Potency [5] | outcome [6] | Potency [7] | outcome [8] | Potency [9] | Potency [10] | activation [11] -3.12% | Potency [12] | outcome [13] | outcome [14] | outcome [15] | outcome [16]
-17.6%: viability change [12]

N[C@@H]1CONC1=O
inactive: outcome [1] | Potency [2] | Potency [3] | Potency [4] | outcome [6] | outcome [17] | Potency [18] | Potency [7] | Potency [19] | outcome [8] | Potency [9] | Potency [10] | Potency [12] | outcome [13] | outcome [14] | outcome [15] | outcome [16]
10.9%: viability change [12]

CC(c1cc2ccccc2s1)N(O)C(N)=O (stereo not given)
inactive: outcome [8]

Cc1c(C)c2c(c(C)c1O)CCC(C)(COc1ccc(CC3SC(=O)NC3=O)cc1)O2 (stereo not given)
inactive: outcome [8]

OC(CCN1CCCCC1)(c1ccccc1)C1CC2C=CC1C2 (stereo not given)
inactive: outcome [1] | Potency [2] | Potency [3] | Potency [4] | Potency [5] | Potency [18] | Potency [7] | Potency [19] | Potency [9] | Potency [10] | Potency [12] | outcome [13] | outcome [16]
-8.46%: viability change [12]

Oc1ccc(C2CNCCc3c2cc(O)c(O)c3Cl)cc1 (stereo not given)
0.62%: viability change [12]
active: Potency [5] 6.7 nM
inactive: outcome [1] | Potency [4] | outcome [6] | outcome [17] | Potency [7] | Potency [9] | Potency [10] | Potency [12] | outcome [13] | outcome [14] | outcome [15] | outcome [16]

CCOC(=O)C1=C[C@]2(CC)CCCN3CCc4c(n1c1ccccc41)[C@@H]32
-5.34%: viability change [12]
active: Potency [7] 3260 nM
inactive: outcome [1] | Potency [2] | Potency [3] | Potency [4] | outcome [6] | outcome [17] | Potency [18] | Potency [9] | activation [11] 0.0625% | Potency [12] | outcome [13] | outcome [14] | outcome [15] | outcome [16]

Nc1nc2c(ncn2COCCO)c(=O)[nH]1
inactive: Potency [2] | Potency [4] | Potency [5] | outcome [20] | outcome [17] | Potency [18] | Potency [7] | Potency [19] | outcome [8] | Potency [9] | Potency [10] | Potency [12] | outcome [13] | outcome [14] | outcome [15] | outcome [16]
-1.37%: viability change [12]

NCCCC(N)(C(=O)O)C(F)F (stereo not given)
inactive: outcome [1] | Potency [2] | Potency [3] | Potency [4] | outcome [6] | outcome [17] | Potency [18] | Potency [7] | Potency [19] | outcome [8] | Potency [9] | Potency [10] | activation [11] 0.938% | outcome [13] | outcome [14] | outcome [15] | outcome [16]
